From PubChem
Most compounds without a hit are left out; they make up all but 4.4% or so of the library.
D1 potentiator – Potentiators of Human D1 Dopamine Receptor: qHTS | D(1A) dopamine receptor (Homo sapiens), P21728 | HEK293 TREx D1 cells, calcium flux, dopamine EC20 potentiation | potentiation, % at 10 µM | hit rate 0.036% among 360,000 | AID 504651, 2011; in the data active means potentiation above about 30%
TRHR ag – qHTS for Small Molecule Agonists and Allosteric Enhancers of Human TRH Receptor: Primary Screen for Agonists; TRHR cells, calcium flux fluo-8, FDSS agonist mode; activation, % at 2 µM; hit rate 0.18% among 360,000
Target sequence (P34981 whole entry, looked up): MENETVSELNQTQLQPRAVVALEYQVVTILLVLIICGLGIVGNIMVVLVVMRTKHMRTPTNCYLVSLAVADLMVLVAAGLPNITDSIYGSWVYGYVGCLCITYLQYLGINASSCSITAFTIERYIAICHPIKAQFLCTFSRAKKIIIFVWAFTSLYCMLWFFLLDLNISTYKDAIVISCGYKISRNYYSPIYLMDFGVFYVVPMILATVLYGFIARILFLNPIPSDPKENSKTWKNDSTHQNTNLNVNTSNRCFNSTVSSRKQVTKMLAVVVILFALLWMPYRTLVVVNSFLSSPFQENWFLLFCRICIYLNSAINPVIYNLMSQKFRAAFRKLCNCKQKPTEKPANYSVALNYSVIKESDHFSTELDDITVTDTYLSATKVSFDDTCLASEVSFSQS
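Fluo-8-loaded TRHR cells; 10 s baseline, compound added, kinetic Ca2+ fluorescence read 1/s, agonist mode.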
TRHR PAM – qHTS for Small Molecule Agonists and Allosteric Enhancers of Human TRH Receptor: Primary Screen for Enhancers; Thyrotropin-releasing hormone receptor (Homo sapiens), P34981; TRHR cells, fluo-8 calcium fluorescence, EC20 TRH enhancement; enhancement, % at 2 µM; hit rate 0.66% among 360,000; AID 493056, 2011; in the data active means enhancement above about 30%
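Enhancer read-out: after compound pinning and an initial kinetic agonist-mode read, an EC20 of TRH (10 nM final) was injected and fluo-8 calcium signal (Ex 480/Em 530) followed at 1 s/cycle for 100 cycles in TRHR-expressing cells.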
D1 agonist – Allosteric Agonists of the Human D1 Dopamine Receptor: qHTS; hit rate 1% among 360,000; D(1A) dopamine receptor (Homo sapiens), P21728; activation, % at 2 µM; AID 504660, 2011; HEK293 T-REx D1 cells, calcium flux, agonist mode
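Inducible HEK293 T-REx D1 cells, force-coupled to calcium signalling, were plated at 4000 cells/well with tetracycline and held overnight at 30 C. After no-wash calcium dye loading, compound-evoked calcium rise over 180 s flagged agonists.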
D1 antagonist – Antagonist of Human D 1 Dopamine Receptor: qHTS. D(1A) dopamine receptor (Homo sapiens), P21728. HEK293 TREx D1 cells, calcium flux, dopamine EC80; stronger effect = lower value. activity change, negative = inhibition, % at 10 µM. hit rate 3.2% among 360,000. AID 504652, 2011; in the data active means activity change below about -30%
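Compound effects on dopamine-evoked calcium signalling were measured in tetracycline-induced HEK293 Trex D1 cells. Dopamine at EC80 followed a 180 s compound pre-read, and fluorescence was tracked kinetically for 180 s more.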
USP1 inh – Inhibitors of USP1/UAF1: Primary Screen. Ubiquitin carboxyl-terminal hydrolase 1 (Homo sapiens), O94782. recombinant USP1/UAF1, Ub-Rhodamine cleavage fluorescence. Potency, µM (highest dose often 57.1 µM), usual class: inhibitors. hit rate 0.23% among 390,000. AID 743255, 2014; active means well fitted inhibition curve with a large enough effect; inconclusive means small, poorly fitted or top-dose-only effect; inactive means no such curve, though single readings can be large or run the other way; further: nearly all actives have a fitted effect of over 60% in size
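USP1/UAF1 complex at 1 nM was preincubated with compound for 15 min at room temperature, then Ub-Rho substrate (150nM final) was added. Fluorescence (480/540 nm) was read kinetically, 6 reads every 60 seconds.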
Large screens that a line does not name were inactive; ! = not confirmed by another sample. Unless noted, no stated cut-off is given here; in the data, active means activation above about 30%; inactive means the rest.

COc1ccc(NC(=O)C2CCN(S(=O)(=O)c3ccc(N4CCCC4=O)cc3)CC2)c(OC)c1	none
OCCNCCCCOc1ccc(OCc2ccccc2)cc1	D1 agonist 46.5, D1 antagonist -30.6
Cc1nn(C2CCS(=O)(=O)C2)c(Cl)c1/C=C/C(=O)OCC(=O)c1cc(C)n(-c2ccc(F)cc2)c1C (configuration not stated)	D1 antagonist -31
Cc1oc(C)c(C(=O)Nc2ccc(CC(=O)O)cc2)c1C(=O)Nc1ccc(CC(=O)O)cc1	none
Cc1nc(-c2ccccc2)sc1-c1ccc(SCC(=O)NCc2ccc(F)cc2)nn1	none
O=C(COCc1cc(-c2cccs2)on1)N1CCN(c2cccc(Cl)c2)CC1	USP1 inh inconclusive
CCN(CC)C(=O)CSc1nc2c(sc(=S)n2-c2ccc(C)cc2C)c(=O)[nH]1	D1 antagonist -40.6
Cc1ccc(CSc2nnc(SCC(=O)N/N=C/c3c(C)nn(-c4ccccc4)c3C)s2)cc1	D1 antagonist -37.6
CCn1c(=O)cc(SCC(=O)NCc2cccnc2)c2ccccc21	D1 antagonist -40
COc1ccc(CNC(=O)C(=O)NCC(c2cccnc2)N2CCN(c3ccccc3)CC2)cc1 (configuration not stated)	none
O=C(CCN1C(=O)/C(=C/C=C/c2ccccc2)SC1=S)Nc1ccccn1	TRHR PAM 39.4
O=C(Cc1ccccc1)Nc1ccc(C(=O)Nc2ccc(O)cc2)cc1	D1 agonist 33
COc1cc(C2C3CN(C)CC=C3C(C#N)=C(N)C2(C#N)C#N)ccc1OC(C)C (configuration not stated)	D1 antagonist -50, USP1 inh inconclusive
O=C(NCCSC1CCCCC1)c1ccccc1	D1 antagonist -77.4
CCc1ccc(NC(=O)CN2C(=O)CSc3ccc(S(=O)(=O)N(C)C)cc32)cc1	none
CCC(C)NC(=O)CN1C(=O)COc2ccc(S(=O)(=O)N3CCOCC3)cc21 (configuration not stated)	TRHR PAM 30!
CCOc1ccc(NC(=O)Cn2cc(C(=O)c3ccco3)c3ccccc32)cc1	none
Cc1cc(Cl)ccc1OCc1cc(=O)n2c3c(sc2n1)CCCC3	D1 antagonist -31
Fc1cccc(Cl)c1CSc1nnc(CNc2ccccc2)o1	D1 antagonist -40.7
CCN1C(Nc2ccccc2)=NC[C@@H]1CC(C)C	none
O=C(Nc1ccc(-c2nc3ccccc3s2)c(OC(=O)c2ccccc2)c1)c1ccccc1	none
CC(=O)NC(CC(=O)O)c1ccc([N+](=O)[O-])cc1 (configuration not stated)	none
Oc1ccc2[nH]ccc2c1	D1 antagonist -30
Oc1ccc(C[C@H]2CNCCN2CCc2cc(C(F)(F)F)cc(C(F)(F)F)c2)cc1	none
O=[N+]([O-])c1ccc(N/N=C2/CCCCC2c2ccccn2)cc1 (configuration not stated)	D1 antagonist -59.4
O=C(Cn1c(=O)oc2cc(S(=O)(=O)N3CCCCCC3)ccc21)Nc1ccc(F)cc1F	none
Cc1ccc2[nH]c3c(N4CCc5ccccc5C4)ncnc3c2c1	D1 antagonist -60.6
NS(=O)(=O)c1cccc(NC(=O)COc2ccc([N+](=O)[O-])cc2)c1	TRHR PAM 33
COc1cc(NCCCCCCN)c2ncccc2c1OC	USP1 inh 8.9µM (no result: D1 potentiator, TRHR ag, TRHR PAM, D1 agonist, D1 antagonist)
Cc1cc(C)c(S(=O)(=O)Oc2ccccc2[N+](=O)[O-])c(C)c1	none (no result: D1 potentiator, TRHR ag, TRHR PAM, D1 agonist, D1 antagonist)
CN(C)CCCN(Cc1ccccc1)C(=S)Nc1cccc(C(F)(F)F)c1	none
CC1CCN(S(=O)(=O)c2ccc3c(c2)N(CC(=O)NC(C)C)C(=O)CS3)CC1	none
COc1ccccc1OCCCCn1c(-c2ccc(Cl)cc2)nc2ccccc2c1=O	none
Cc1nn(-c2ccc(N3CCOCC3)nn2)c(C)c1CCC(=O)NCc1ccc(Cl)cc1	none
COc1ccc(-c2cn3c(n2)sc2cc(C(=O)NCCCc4ccccc4)ccc23)cc1	none
Cc1ccc(-n2ncc3c(Nc4cccc(C)c4)ncnc32)cc1	D1 antagonist -33
Cc1ccc(C)c(CN2C(=O)c3ccccc3S(=O)c3ccc(C(=O)NCCc4ccc(Cl)cc4)cc32)c1 (configuration not stated)	none
Cc1nnc(SCCn2c(N3CCN(C)CC3)nc3c2c(=O)[nH]c(=O)n3C)s1	TRHR PAM 40.7
Cc1ccc(NC(=O)c2ccc3snnc3c2)cc1Cl	USP1 inh inconclusive
O=C(CSc1nc2ccccc2s1)N1c2ccccc2Sc2ccc(Cl)cc21	D1 antagonist -49
COc1cc(OC)c(N(C)C(=O)Nc2cn(CC(C)C)c(=O)c3ccccc23)cc1Cl	none
COc1ccc(C2c3cccn3CCN2S(=O)(=O)c2ccc([N+](=O)[O-])cc2)cc1 (configuration not stated)	none (no result: D1 antagonist)
COc1ccc(-c2[nH]ncc2CN2CCCC(C(=O)c3ccc(OC)cc3OC)C2)cc1 (configuration not stated)	D1 antagonist -31
COc1cc(/C=N/NC(=O)c2ccc(-c3ccccc3)cc2)cc(OC)c1OC	none
CCOc1ccc(-c2cnc(NCc3cccc(Cl)c3)n2C)cc1	none
O=C(CSc1nc2c(c(=O)n1-c1ccc(Cl)cc1)SCC2)NCC1CCCO1 (configuration not stated)	D1 antagonist -32
COc1ccccc1CN1CCC(CNC(=O)c2cnn(-c3ccc(Cl)cc3)c2C2CCN(C(=O)OC(C)(C)C)CC2)CC1	D1 agonist 31
CC(=O)N1CCc2nc3sc(C(=O)c4ccc(F)cc4)c(N)c3c(C(F)(F)F)c2C1	TRHR ag 36.6, D1 agonist 61.2
Cn1c(N/N=C/c2cccs2)cc(=O)n(C)c1=O	none
O=C(CSc1ncnc2c1cnn2-c1ccccc1)NC1CCCC1	D1 antagonist -91
COCCCN(C(=S)Nc1cc(C)cc(C)c1)C(C)c1ccncc1 (configuration not stated)	none
COc1ccc(CN(C)CC2CCCN(CCc3ccc(F)cc3)C2)cc1OC (configuration not stated)	none
CCCCn1nnnc1SCC(=O)NCc1ccco1	D1 antagonist -33
CCOC(=O)C1(CCc2ccccc2)CCN(Cc2ccc(C(=O)OC)cc2)CC1	none
N#CCCN(C(=O)COC(=O)c1ccc(CNS(=O)(=O)c2ccc(F)c(Cl)c2)cc1)c1ccc(F)cc1	D1 antagonist -33
COc1cc(Nc2nc3ccccc3nc2NS(=O)(=O)c2ccc([N+](=O)[O-])cc2)cc(OC)c1OC	D1 antagonist -74.1
Cc1cc(C)c2sc(NC(=O)C3=COCCO3)nc2c1	D1 antagonist -34.1
CC(C)CCN1CCN(CCCc2ccccc2)CC1CCO (configuration not stated)	none
COc1cc(O)oc1C=Nc1ccc(C(=O)O)cc1	D1 antagonist -79.0
